A selection: hits, their analogues and other compounds. The true share with any hit is near 3.8%.
TSHR agonist: activates the human thyroid stimulating hormone receptor; 0.48% of 73,000 active; HEK293-CNG-TSHR cells (CNG channel as cAMP sensor), membrane potential dye, cAMP; Potency, µM (series often up to 57.1 µM), for the others: at the top dose activation, hits mostly activators; P16473; active = well fitted activation curve with a large enough effect in the main read-out, with a control signal flat, not every such curve was filed as active; inconclusive = small, poorly fitted or top-dose-only effect, or a change in a side signal; inactive = no such curve, though single readings can be large or run the other way; % of control where 0% means no effect;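 note: the control signal comes from parental cells without the receptor; potency is the fitted concentration of half-maximal effect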
Target sequence (P16473 whole entry, looked up): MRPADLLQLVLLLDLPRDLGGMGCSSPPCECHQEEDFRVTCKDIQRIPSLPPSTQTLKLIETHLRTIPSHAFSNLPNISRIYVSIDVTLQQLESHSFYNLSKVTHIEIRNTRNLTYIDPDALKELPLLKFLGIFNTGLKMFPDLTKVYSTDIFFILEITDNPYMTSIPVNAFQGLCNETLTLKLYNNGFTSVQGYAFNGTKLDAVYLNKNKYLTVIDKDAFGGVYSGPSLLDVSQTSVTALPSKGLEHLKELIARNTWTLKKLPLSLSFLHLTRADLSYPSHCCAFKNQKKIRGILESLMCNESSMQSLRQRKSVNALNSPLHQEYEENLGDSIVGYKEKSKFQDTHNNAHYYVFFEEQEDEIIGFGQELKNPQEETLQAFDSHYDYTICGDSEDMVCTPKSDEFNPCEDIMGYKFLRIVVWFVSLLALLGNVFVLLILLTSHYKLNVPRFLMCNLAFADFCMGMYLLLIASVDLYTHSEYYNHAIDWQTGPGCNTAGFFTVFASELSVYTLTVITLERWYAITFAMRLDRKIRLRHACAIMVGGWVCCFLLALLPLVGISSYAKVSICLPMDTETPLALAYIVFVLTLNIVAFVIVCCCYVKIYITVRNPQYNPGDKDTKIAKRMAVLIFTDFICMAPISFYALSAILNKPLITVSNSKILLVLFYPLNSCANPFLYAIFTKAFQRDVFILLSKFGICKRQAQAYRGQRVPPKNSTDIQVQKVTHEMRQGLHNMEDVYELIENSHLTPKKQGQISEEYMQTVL
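HEK 293 cells stably expressing TSHR and a modified CNG channel, with CNG-only parental cells as counterscreen, were preloaded 60 min at room temperature with membrane potential dye containing 100 uM RO 20-1724. Compound exposure was 30 min, and depolarization was read as fluorescence at 590 nm.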
ERK AVP block: vasopressin-driven ERK pathway inhibition; HEK293-V1b, vasopressin-stimulated pERK AlphaScreen; Potency, µM (doses to about 57.5 µM), without a hit: at the top dose activity, negative = inhibition, most hits filed as inhibitors; 0.99% of 72,000 active; note: potency is the fitted concentration of half-maximal effect; % is set by controls: 0 for no effect and ±100 for the full control effect; nearly all actives have a fitted effect of over 55% in size
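HEK293 cells stably expressing V1b receptor, seeded overnight in 1% FBS, were treated with compounds for 30 min at 37C, then stimulated 5 min with 25 nM vasopressin; phospho-ERK read by AlphaScreen SureFire after lysis.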
HEK293 cAMP cs: parental HEK293 cAMP activation (counter-screen) | Potency, µM (top dose mostly 57.1 µM), without a hit: top-dose activation, most hits filed as activators | 2.5% of 73,000 active | parental HEK293 CNG cAMP sensor, membrane potential fluorescence; note: potency is the fitted concentration of half-maximal effect; % of control where 0% means no effect; nearly all actives have a fitted effect of over 55% in size
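Parental HEK 293 cells stably expressing a cAMP-gated CNG channel were loaded with membrane potential dye containing 100 uM RO 20-1724 for 60 min. Compound added for 30 min; depolarization read as fluorescence intensity at 590 nm.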
GFP derepression: epigenetic GFP locus derepression in mouse cells; mouse C127i GFP locus derepression, cytometry, 30 h; Potency, µM (doses to about 46.1 µM), inactives show at the highest dose GFP derepression (activation); 0.09% of 68,000 active; AID 597; note: % of control where 0% means no effect
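Derepression screen: silenced CMV-GFP reporter in murine C127i cells, 30 h compound incubation at 37 C, washed cells imaged by laser-scanning cytometer to enumerate GFP-expressing objects of 20 to 120 um.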
HBB splice mod: hemoglobin beta splicing modulation; HBB splicing reporter cell assay, activation; EGFP reporter with mutant IVS2-654 intron; response scale: normalised to 500 nM splice-correcting PNA; Potency, µM (highest dose often 46.1 µM), inactives show top-dose activation, actives largely listed as activators; 0.06% of 65,000 active; note: potency is the fitted concentration of half-maximal effect; 0% is about no effect
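Compounds were applied for 2 days to HeLa EGFP-654 cells, 500/well in Optimem with 2% FCS. The reporter's EGFP is disrupted by mis-splicing of beta-globin intron IVS2-654. Readout: summed well GFP fluorescence from 488 nm laser scanning; reference was 500 nM antisense […] 654 PNA.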
UbGFP stabilizer: proteasome inhibitors stabilizing ubiquitin-GFP reporter; Potency, µM (titrated, usually from 45.9 µM), without a hit: at the highest dose activation (GFP accumulation), most hits filed as activators; 67,000 tested, under 10 active; Ubiquitin-GFP reporter cells, proteasome inhibition, GFP fluorescence; response scale: untreated = 0%, 10 µM MG-132 = 100%; active = well fitted activation curve with a large enough effect, not every such curve was filed as active; inconclusive = small, poorly fitted or top-dose-only effect, or another doubt; inactive = no such curve, though single readings can be large or run the other way; note: potency is the fitted concentration of half-maximal effect
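GFP accumulation read-out: laser plate cytometry counting ubiquitin(G76V)-GFP-expressing U2OS cells after 4 hr compound exposure at 37 °C. Titrations spanned 46 uM to 2.9 nM; 0% = basal, 100% = 10 uM MG-132; concentration-response curves fitted.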
Active calls of the source: *; ? = inconclusive; . = no result shown; ! = repeats disagree; [ ] = another dose, or the depositor's remark. Unless noted, calls come from the whole dose curve; as a rule, active = well fitted curve in the direction sought with a large enough effect; inconclusive = small, poorly fitted or top-dose-only effect, or another doubt; inactive = no such curve, though single readings can be large; an effect the other way counts as inactive or inconclusive.

SMILES | TSHR agonist | ERK AVP block | HEK293 cAMP cs | GFP derepression | HBB splice mod | UbGFP stabilizer
O=C1CSC(c2cn(-c3ccccc3)nc2-c2cc3ccccc3oc2=O)N1Cc1ccco1 (stereo not given) | . | 1% | 29% | -3% | 2% | -7%
Cc1ccc(CC(=O)N2CCC(c3nc4c(nnn4Cc4ccccc4)c(=O)[nH]3)CC2)cc1 | 1% | 0% | 8% | . | 0% | -5%
Cc1nc2cnc(Oc3cccc(Cl)c3)nc2n(CCc2ccccc2)c1=O | ? | 17% | 3.2µM* | 2%[9.22 µM] | -2% | 2%
COc1ccc(Oc2ncc3nc(C)c(=O)n(CCc4ccccc4)c3n2)cc1 | ? | -17% | ? | 0%[9.22 µM] | 0% | 0%
COC(=O)c1[nH]c2cc(OC)c(OC)cc2c1NC(=O)CN1CCN(Cc2ccccc2)CC1 | -2% | 10µM* | -12% | -5% | 8%[1.84 µM] | 23%
CN(C)c1nc(N)c(C(=O)N=C(N)N)nc1Cl | ? | 11% | 25µM* | 1% | 0% | -7%
COc1ccccc1C(=O)N1CCN(C(=O)c2ccncc2)CC1 | ? | 7% | 25µM* | 0% | 3% | 0%
Nc1ncnc2c1ncn2[C@@H]1O[C@@H](COP(=O)(O)OP(=O)(O)OP(=O)(O)OP(=O)(O)OC[C@@H]2O[C@@H](n3cnc4c(N)ncnc43)[C@@H](O)[C@H]2O)[C@H](O)[C@@H]1O | 22% | -7% | 3% | -1% | 1% | -2%
c1ccc2c(c1)CCC[C@H]2C1=NCCN1 | 1% | 6% | -3% | -1% | 2% | -5%
CC1(C)CCC(NC(=O)[C@H](N)CCC(=O)O)CC1 | 8% | -6% | 4% | 0% | 3% | 0%
Fc1ccc(Nc2ccnc(-c3ccc4c(c3)OCO4)n2)cc1 | 0% | ? | -9% | 2%[9.22 µM] | -1% | 10%
C#C[C@@]1(O)CC[C@@H]2[C@@H]3CCC4=CC(=O)CC[C@@H]4[C@H]3CC[C@]21C | ? | -10%[25.7 µM] | ? | 5%[20.6 µM] | 0%[20.6 µM] | 0%[20.5 µM]
CCNc1ncc2nc(-c3cc(F)cc(F)c3)c(=O)n(C[C@H]3CCCO3)c2n1 | 4% | 18% | 9% | -3%[9.22 µM] | -2% | -2%
CCN1C(=O)C2(Nc3ccccc3-c3nc4ccccc4n32)c2cc(OC)ccc21 (stereo not given) | ? | -16% | 7.9µM* | -2% | 0%[1.84 µM] | 4%
CC(c1ccco1)N(C(=O)COc1ccc(Cl)cc1)c1ccccn1 (stereo not given) | 13% | -13% | 10% | 1% | -2% | -1%
COc1cccc(CCc2ccccc2OCC[C@@H]2C[C@@H](O)CN2C)c1 | ? | 15% | ? | . | -1% | .
Cc1nc2cnc(Oc3ccccc3)nc2n(Cc2cccs2)c1=O | ? | -14% | 16µM* | 3%[9.22 µM] | 7% | 17%
Clc1ccc(OCc2nn3c(-c4ccncc4)nnc3s2)cc1 | ? | 22% | 32µM* | 0% | -2%[0.369 µM] | 1%
Cc1ccc(C)c(-n2c(SCC(=O)Nc3nnc(C)s3)nnc2-c2ccoc2C)c1 | ? | -13% | 2.5µM* | 8% | 0%[57.5 µM] | 1%
COc1cccc(Nc2ncc3nc(CCc4ccccc4)c(=O)n(Cc4cccs4)c3n2)c1 | ? | -10% | ? | 11%[9.22 µM] | ? | 0%
CCCCn1nnc(NC(=O)c2sc3cc(Cl)ccc3c2Cl)n1 | ? | -15% | 25µM* | -4% | 4% | 5%
O=S(=O)(Nc1cccc(-c2cn3ccsc3n2)c1)c1ccc(F)cc1 | 9% | 20µM* | 25% | 2% | 0%[57.5 µM] | 0%
Cc1oc(-c2ccc(Cl)cc2)cc1-c1nn2c(-c3ccoc3C)nnc2s1 | ? | -3% | 32µM* | 0% | 0% | -3%
Cc1cc2c(c(=O)n1C1CC1)C(c1cccc(Cl)c1)C(C#N)=C(N)O2 (stereo not given) | ? | -6% | 3.2µM* | 0% | 1%[57.5 µM] | 1%
CCCCOc1ccc(S(=O)(=O)n2c(C)nc3ccccc32)cc1 | ? | 32% | 3.2µM* | 0% | 1%[0.0738 µM] | -14%[9.17 µM]
COc1ccc(O[C@H]2C=C[C@@H](c3ccccc3)O[C@H]2COC(=O)CC/C(C)=N\O[C@@H](C)c2cn([C@H]3COC[C@H]3O)nn2)cc1 | -10%[11.4 µM] | -21%[11.5 µM] | 0%[11.4 µM] | . | -1%[9.22 µM] | .
CCCC(c1nnnn1Cc1ccco1)N1CCN(C2CCCC2)CC1 (stereo not given) | ? | -24% | 16µM* | 0% | 0%[57.5 µM] | -4%

Source: PubChem
